TDP1 cell noCPT = qHTS for Inhibitors of human tyrosyl-DNA phosphodiesterase 1 (TDP1): qHTS in cells in absence of CPT | DT40 Tdp1-/- hTDP1 cells, no CPT, ATP luminescence, 48 h | hit rate 15% among 420,000 | Potency, µM (top dose mostly 46.2 µM), inactives show at the top dose activity change, negative = growth inhibition, most hits filed as inhibitors; note: potency is the fitted concentration of half-maximal effect; nearly all actives have a fitted effect of over 55% in size
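A cellular qHTS used chicken DT40 cells lacking endogenous Tdp1 but carrying stably transfected human TDP1. Compounds were applied without camptothecin, and cell growth kinetics were judged by ATP-dependent luminescence after ≥48 hr.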
IL-1B inflam inh = inhibitors of inflammasome signaling (IL-1 beta secretion). THP-1 LPS/ATP IL-1B secretion, AlphaLISA, 16 h; hits give low values. activity change, % at 57.5 µM. hit rate 4.7% among 360,000. AID 743279; in the data active = activity change below about -50%; inconclusive = mostly about -30% to -49%
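THP-1 cells pretreated 1 hr with compounds (up to 57.5 uM final), then stimulated with LPS (250 ng/mL final) plus ATP (1.25 mM final); secreted IL-1B measured by AlphaLISA after 16 hr, decreased signal indicating inhibition.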
CtBP-E1A blk = CtBP/E1A binding inhibition. AID 651724. AlphaScreen GST-E1A/His-CtBP binding, 1536-well; hits give low values. activity change, % (no concentration beside the values). hit rate 0.49% among 340,000; in the data active = activity change below about -65%; inconclusive = mostly about -30% to -63%
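In 5 uL wells, 23 nL compound meets equimolar GST-E1A and His-CtBP (5X stock 125 nM each) for 2 h, 37 °C. Beads (5X, 50 ug/mL) then 1 h, 37 °C, dark.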
TDP1 cell CPT = DT40-hTDP1 cell growth loss with CPT; chicken DT40 Tdp1-/-;hTDP1 cells + 20 nM CPT, ATP luminescence, 48 h; Potency, µM (titrated, usually from 46.2 µM), for the others: top-dose activity change, negative = growth inhibition, hits mostly inhibitors; hit rate 12% among 420,000; note: potency is the fitted concentration of half-maximal effect; nearly all actives have a fitted effect of over 55% in size
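Cell growth measured by CellTiter-Glo luminescence after a minimum 48 h, 37 C compound exposure with 20 nM CPT in Tdp1-knockout DT40 cells stably expressing hTDP1, seeded 400/well; qHTS titration format.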
Six1-Eya2 blk = blocks human Six1 binding to Eya2; activity change, % (test concentration not listed); AlphaScreen GST-Six1/His-Eya2 binding, biochemical; hits give low values; Q15475+O00167; hit rate 0.56% among 360,000; in the data active = activity change below about -65%; inconclusive = mostly about -30% to -63%
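Homogeneous AlphaScreen proximity assay pairing GST-Six1 with His-tagged Eya2 (added as 5X mix: 250 nM and 500 nM) in 50 mM Tris pH 8.0, 300 mM NaCl, 1 mM TCEP. Glutathione donor and nickel acceptor beads; 1 h, 37 °C, dark.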
TDP1 inh = inhibitors of human tyrosyl-DNA phosphodiesterase TDP1; hit rate 0.28% among 350,000; recombinant TDP1, AlphaScreen DNA substrate cleavage; Potency, µM (titrated, usually from 130 µM), inactives show at the top dose activity change, negative = inhibition, usual class: inhibitors; note: potency is the fitted concentration of half-maximal effect; nearly all actives have a fitted effect of over 40% in size
Target sequence (Q9NUW8 whole entry, looked up): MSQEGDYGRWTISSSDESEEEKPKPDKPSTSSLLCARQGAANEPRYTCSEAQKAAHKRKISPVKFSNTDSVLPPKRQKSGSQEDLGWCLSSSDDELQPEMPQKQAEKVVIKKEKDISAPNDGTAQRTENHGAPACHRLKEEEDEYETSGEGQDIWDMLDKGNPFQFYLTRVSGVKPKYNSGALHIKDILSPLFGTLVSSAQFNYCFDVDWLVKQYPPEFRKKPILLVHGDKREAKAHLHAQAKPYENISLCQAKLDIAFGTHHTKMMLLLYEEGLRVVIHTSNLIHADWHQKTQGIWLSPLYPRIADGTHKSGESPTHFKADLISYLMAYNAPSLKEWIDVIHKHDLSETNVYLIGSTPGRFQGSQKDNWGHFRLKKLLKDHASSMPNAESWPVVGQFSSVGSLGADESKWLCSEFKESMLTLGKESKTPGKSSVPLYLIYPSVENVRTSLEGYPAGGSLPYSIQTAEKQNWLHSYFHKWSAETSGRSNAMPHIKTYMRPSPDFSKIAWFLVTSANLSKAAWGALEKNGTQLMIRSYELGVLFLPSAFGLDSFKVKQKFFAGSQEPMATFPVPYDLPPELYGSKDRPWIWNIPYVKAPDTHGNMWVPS
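AlphaScreen read-out: signal falls as enzyme removes the 3' tyrosine-FITC from a 5'-biotinylated DNA oligo (15 nM, 5 min, RT). Enzyme was E. coli-made recombinant Tdp1 at 1 nM, exposed to compound for 15 min beforehand; beads 10 ug/ml, 10 min.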
Starred values were filed as active, the others as inactive; [ ] = another dose, or the depositor's remark. Hits are enriched below; roughly 18% of the tested compounds scored in any of these assays. Unless noted, calls come from the whole dose curve; as a rule, active = well fitted curve in the direction sought with a large enough effect; inconclusive = small, poorly fitted or top-dose-only effect, or another doubt; inactive = no such curve, though single readings can be large; an effect the other way counts as inactive or inconclusive. % is set by controls: 0 for no effect and ±100 for the full control effect.

What do the screens show for `Cc1cccc(C)c1NC(=O)C(c1ccnc2ccccc12)n1c(=O)c(-c2ccccc2)nc2ccccc21` (stereo not drawn)?
TDP1 cell noCPT: 14.6µM*; IL-1B inflam inh: -20.4; CtBP-E1A blk: 21.3; TDP1 cell CPT: inconclusive; Six1-Eya2 blk: 7.3

Results for NC(=O)Cn1c(=O)n(Cc2ccco2)c(=O)c2c3c(sc21)CCCCC3 ?
TDP1 cell noCPT: -21.7%; IL-1B inflam inh: 24.8; CtBP-E1A blk: -15.1; TDP1 cell CPT: -15.4%; Six1-Eya2 blk: -24.8

How did NC(=O)CC(NC(=O)Cc1ccc(Br)cc1)c1ccc(NC2CCCCCCC2)c([N+](=O)[O-])c1 (stereo not drawn) do in these assays?
TDP1 cell noCPT: inconclusive; IL-1B inflam inh: inconclusive; CtBP-E1A blk: 1.2; TDP1 cell CPT: inconclusive; Six1-Eya2 blk: -13.4

Results for CC(C)NC(=S)N=Nc1c(O)[nH]c2ccc([N+](=O)[O-])cc12 ?
TDP1 cell noCPT: inconclusive; IL-1B inflam inh: 32.2; CtBP-E1A blk: 22.2; TDP1 cell CPT: inconclusive; Six1-Eya2 blk: -68.0*; TDP1 inh: 8.1%

What do the screens show for `O=C(NCc1cc(C(F)(F)F)ccc1F)C1CCC(=O)N(C2CC2)C1` (stereo not drawn)?
TDP1 cell noCPT: -1.5%; IL-1B inflam inh: 18.6; CtBP-E1A blk: 10.5; TDP1 cell CPT: -3.3%; Six1-Eya2 blk: 0.6; TDP1 inh: 1.6%[56.1 µM]

What do the screens show for `CCOc1ccc2nc(NC(=S)N(C)C)sc2c1`?
TDP1 cell noCPT: 1.16µM*; IL-1B inflam inh: -13.8; CtBP-E1A blk: -3.4; TDP1 cell CPT: 1.3µM*; Six1-Eya2 blk: -3.7; TDP1 inh: 7.6%

How did COc1cccc(NC(=O)C2CCN(S(=O)(=O)c3ccc4c(c3)CC(C)N4C(C)=O)CC2)c1 (stereo not drawn) do in these assays?
TDP1 cell noCPT: inconclusive; IL-1B inflam inh: 0.0; CtBP-E1A blk: -12.7; TDP1 cell CPT: 14.6µM*; Six1-Eya2 blk: -13.9; TDP1 inh: 7.7%

Results for c1ccc(C2=NNC(=NC3CC3)SC2)cc1 ?
TDP1 cell noCPT: 18.4µM*; IL-1B inflam inh: -12.6; CtBP-E1A blk: -4.0; TDP1 cell CPT: inconclusive; Six1-Eya2 blk: -0.4; TDP1 inh: -0.5%

How did COc1ccccc1C(=O)NNC(=O)c1nn(Cc2ccccc2)c(=O)c2ccccc12 do in these assays?
TDP1 cell noCPT: inconclusive; IL-1B inflam inh: 44.4; CtBP-E1A blk: -5.1; TDP1 cell CPT: 20.6µM*; Six1-Eya2 blk: -5.8; TDP1 inh: 7.7%

How did OCc1cn(-c2ccccc2)nc1-c1cc2ccccc2o1 do in these assays?
TDP1 cell noCPT: -3.0%; IL-1B inflam inh: -15.6; CtBP-E1A blk: 1.9; TDP1 cell CPT: inconclusive; Six1-Eya2 blk: 22.9; TDP1 inh: 4.7%

Results for CCOC(=O)CSc1nc2cc3c(cc2c(=O)n1CCCCCC(=O)NCc1ccc2c(c1)OCO2)OCO3 ?
TDP1 cell noCPT: -15.3%; TDP1 cell CPT: -6.0%; TDP1 inh: -2.5%

What do the screens show for `Cn1cc(Br)c(C(=O)NC(=S)Nc2ccc(S(N)(=O)=O)cc2)n1`?
TDP1 cell noCPT: -14.5%; IL-1B inflam inh: -5.7; TDP1 cell CPT: 17.8%; Six1-Eya2 blk: 5.6; TDP1 inh: 6.1%

Results for CCOc1ccc(NC(=O)CCc2c(C)nc3cc(-c4ccc(Cl)cc4)nn3c2C)cc1 ?
TDP1 cell noCPT: 16.4µM*; TDP1 cell CPT: 14.6µM*; TDP1 inh: 4.6%

What do the screens show for `N#C/C(=C\c1c[nH]c2ccccc12)C(=O)Nc1ncc(Cc2ccc(Cl)cc2Cl)s1`?
TDP1 cell noCPT: 16.4µM*; IL-1B inflam inh: -60.7*; CtBP-E1A blk: -13.6; TDP1 cell CPT: inconclusive; Six1-Eya2 blk: -8.3; TDP1 inh: 2.6%

What do the screens show for `COc1cccc(NC(=O)C2(C)CCN2Cc2ccc(-c3ccccc3)o2)c1` (stereo not drawn)?
TDP1 cell noCPT: inconclusive; IL-1B inflam inh: -8.3; CtBP-E1A blk: -22.1; TDP1 cell CPT: inconclusive; Six1-Eya2 blk: -0.1

Source: PubChem BioAssay
